Shown are actives, neighbours in structure and some others; about 3.2% of the full set was active somewhere.
Mtb bLac sens: beta-lactam sensitization of Mtb H37Rv; M. tuberculosis H37Rv growth with meropenem, percent inhibition; AID 434955; 0.27% of 330,000 active; inhibition, % at 25 µM; call rule not given here;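 further: growth measured after seven days incubation then overnight dye step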
Rv3671c protease: inhibitors of M. tuberculosis serine protease Rv3671c | inhibition, % at 5.96 µM | 0.048% of 320,000 active | AID 2606; in the data active means inhibition above about 38%;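 further: extracellular domain of Rv3671c used as enzyme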
SSB-PriA inh: inhibitors of Klebsiella pneumoniae PriA binding to SSB C-terminal tail | AID 1272365 | inhibition, % at 33 µM | AlphaScreen SSBct-PriA binding, biotinylated peptide | 0.6% of 430,000 active; in the data active means inhibition mostly above about 37%, no sharp cut-off; inactive means mostly below about 20%
UGM FP inh: Mtb UDP-galactopyranose mutase inhibition; 0.06% of 320,000 active; inhibition, % at 10 µM; P9WIQ1; purified UGM, fluorescence polarization probe displacement; in the data active means inhibition above about 10%, passing the limit was not always enough
GDH-TPI inh: GDH-TPI coupled enzyme inhibition counter-screen; GDH-TPI coupled enzyme counterscreen, NADH absorbance; AID 588335; 1.2% of 360,000 active; inhibition, % at 4.8 µM; in the data active means inhibition above about 30%
FBA Mtb inh: inhibits M. tuberculosis FBA enzyme; P9WQA3; purified M. tuberculosis FBA, fluorescence read-out; inhibition, % at 1 µM; 2.3% of 360,000 active; AID 588726; in the data active means inhibition above about 27%
Target sequence (P9WQA3 whole entry, looked up): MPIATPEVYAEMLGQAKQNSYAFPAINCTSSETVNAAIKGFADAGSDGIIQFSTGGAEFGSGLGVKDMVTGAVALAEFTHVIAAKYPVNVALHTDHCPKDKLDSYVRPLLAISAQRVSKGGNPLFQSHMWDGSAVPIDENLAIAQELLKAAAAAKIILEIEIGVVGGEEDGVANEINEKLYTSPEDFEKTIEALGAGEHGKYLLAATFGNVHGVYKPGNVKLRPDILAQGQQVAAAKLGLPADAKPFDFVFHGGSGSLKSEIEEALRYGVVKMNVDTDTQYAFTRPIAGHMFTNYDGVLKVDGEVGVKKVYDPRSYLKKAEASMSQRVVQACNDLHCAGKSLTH
Numbers stand for hits; n = inactive; x = no result shown; + = active, no number; ! = not active in a repeat.

SMILES	Mtb bLac sens	Rv3671c protease	SSB-PriA inh	UGM FP inh	GDH-TPI inh	FBA Mtb inh
CC(=O)NN1C(=O)/C(=C\c2ccccc2)SC1=S	n	n	n	n	n	n
CC(C)(C)c1ccc(NC(=O)c2ccc(Cl)cc2)c([N+](=O)[O-])c1	x	x	63	x	x	x
COc1ccccc1C(=O)NCCSc1ncc(-c2ccc(F)cc2)[nH]1	x	x	n	x	x	x
CN(C)S(=O)(=O)c1ccc(-c2cn3ccccc3n2)cc1	n	n	n	n	n	160
CCOC(=O)CC(C)=NNc1nc(-c2ccccc2)cs1	x	x	n	x	x	x
Cc1ccc(S(=O)(=O)NC(CC(C)C)C(=O)Oc2ccc3c4c(c(=O)oc3c2)CCC4)cc1 (centres undefined)	n	n	n	n	n	+
COc1ccc(S(=O)(=O)NCCn2ccnc2-c2ncccn2)c(C)c1	x	x	81	x	x	x
CCOc1ccc2nc(-c3ccccc3)[nH]c2c1	n	n	n	n	n	188.6
Cc1ccc(S(=O)(=O)CCC(=O)Oc2ccc3c(C)cc(=O)oc3c2)cc1	n	n	n	n	n	+
OC(COc1ccc(C23CC4CC(CC(C4)C2)C3)cc1)C[N+]1(Cc2ccccc2)CCOCC1 (centres undefined)	x	x	45	x	x	x
Clc1cccc(-c2cccc3nccn23)c1	x	x	x	x	n	+
O=C(Nc1cccc(C(F)(F)F)c1)C(=O)N1CCN(c2ccccc2F)CC1	x	x	n	x	x	x
COc1cccc(-c2nn(C)c3sc(C(=O)NCc4ccco4)cc23)c1	n	n	n	n	n	48
O=C1OCCN1C(=O)[C@H]1[C@H](c2ccc(Cl)cc2)C(c2cccc(Cl)c2)=NN1c1ccccc1	n	n	n	n	n	48
CN(CC1CCCO1)S(=O)(=O)c1ccc(C(=O)Nc2sccc2C#N)cc1 (centres undefined)	x	x	n	x	x	x
Cc1ccc(C(=O)N2CCN=C2SCc2cccnc2)cc1	x	x	n	x	x	x
COc1ccc(Cl)cc1S(=O)(=O)NCC(=O)N1CCOC(c2ccccc2)C1 (centres undefined)	x	x	n	x	x	x
O=C1NC(=Nc2ccccc2)S/C1=C\c1cccnc1	n	n	n	n	33	n
COc1ccc(C(=O)Cn2nc(C3CCN(S(C)(=O)=O)CC3)n(C)c2=O)cc1	x	x	n	x	x	x
Cc1cc(C)n(N=Cc2cccs2)c(=O)c1C#N	x	x	n	x	x	x
Cc1nc(-n2nc(-c3cccs3)cc2NC(=O)c2c(F)cccc2F)[nH]c(=O)c1C	x	x	n	x	x	x
CC(C)OCCCn1c(=NC(=O)c2ccncc2)c(C#N)cc2c(=O)n3ccccc3nc21	n	n	n	38	n	n
CN(C(=O)c1cc2c(=O)n3ccccc3nc2n1C)C1CCCCC1	n	n	n	n	n	+
Cc1ccc(NC(=O)C(C)Oc2cccc(Br)c2)c([N+](=O)[O-])c1 (centres undefined)	x	x	49	x	x	x
O=c1ccc2cc(O[C@@H]3O[C@@H](CO)[C@H](O)[C@@H](O)[C@@H]3O)c(O)cc2o1	n	n	n	n	n	+
SMILES	Mtb bLac sens	Rv3671c protease	SSB-PriA inh	UGM FP inh	GDH-TPI inh	FBA Mtb inh
CC(=O)Nc1ccc(NC(=O)Cn2c(=O)nc(-c3ccccc3)c3ccccc32)cc1	x	x	n	x	x	x
Cn1c(N)c(C(=O)c2ccco2)c(=O)n(C)c1=O	x	x	n	x	x	x
CC(NCc1cccc(Cl)c1Cl)C(O)c1ccccc1 (centres undefined)	n	n	116	n	n	n
O=C(CSc1ccc(N2CCCC(C(=O)NC3CC3)C2)nn1)Nc1cccc(Br)c1 (centres undefined)	x	x	n	x	x	x
CC(C)(C)c1ccc(NC(=O)NCC2CCN(c3cnccn3)CC2)cc1	x	x	n	x	x	x
Cc1cccc(C(N)=NOC(=O)COc2ccc(Cl)c(C)c2)c1	x	x	n	x	x	x
C#CCOCCOCCOCCNc1nc(N2CCN(C(=O)CCCCCCCCCCNC(=O)[C@H]([C@@H](C)CC)n3cc(CCCCN=C(N)N)nn3)CC2)nc(N2CCN(C(=O)CCCCCCCCCCNC(=O)[C@H](CO)n3cc(CCCCCN)nn3)CC2)n1	n	n	39.3	n	n	n
COc1ccc(C)cc1S(=O)(=O)Nc1ccc(C)c(N2CCCCC2=O)c1	x	x	n	x	x	x
Clc1cc2nc3ccccn3c2cc1Cl	n	n	n	n	n	140
O=C(Nc1cnc(N2CCN(c3ccccc3)CC2)nc1)Nc1ccccc1Cl	x	x	n	x	x	x
CS(=O)(=O)c1ccc2nc(N3CCN(C(=O)/C=C/c4cccs4)CC3)sc2c1	x	x	n	x	x	x
CC(C)OCCCn1c(=NC(=O)c2cccs2)c(C#N)cc2c(=O)n3ccccc3nc21	n	n	n	n	n	+
COc1cccc2sc(N(Cc3cccnc3)C(=O)[C@@H]3CCCN3S(C)(=O)=O)nc12	x	x	n	x	x	x
CCOC(=O)c1c(C)nc2c(c1C)C(=NO)CC(C)(C)C2	x	x	n	x	x	x
COc1ccc(/C=N/NC(=O)/C(=C/c2ccccc2)CCO)cc1	n	n	x	n	n	n
Cc1cc(C)cc(Cn2c3ccc(NC(=O)NCc4ccc(F)cc4)cc3c(=O)n2C)c1	x	x	x	x	n	133
CCOP(=O)(OCC)c1nc(/C=C/c2ccccc2)oc1NCc1ccc(OC)cc1	n	n	n	n	n	+
CN(C)c1ccc(/C=N/NC(=O)c2ccn(C)n2)cc1	n	n	n	n	33.1	n
CCN(C(=O)c1cc2c(=O)n3ccccc3nc2n1C)C1CCCCC1	n	n	n	n	n	+
N#CC1=C(O)CCCn2c1nc1ccccc1c2=O	n	n	n	n	n	n
Cc1cc(C)c(S(=O)(=O)NN=Cc2ccc3c(c2)OCO3)c(C)c1	x	x	n	x	x	x
O=C(NCC(O)c1csc2ccccc12)c1csc(-c2ccccc2)n1 (centres undefined)	x	x	n	x	x	x
CCCCn1c(=O)c(C=Nc2ccc(Cl)cc2)c(O)n(Cc2ccco2)c1=O	n	n	n	n	n	n
CC(=O)c1cccc(NC(=O)c2onc(C)c2Cl)c1	n	n	115	x	n	n
Cn1c(C(=O)O)cc2c(=O)n3ccccc3nc21	n	n	n	n	n	+

Compound activity (PubChem)
